Results filed as inconclusive are left out. Activity calls are given as the source filed them. Calls come from the whole dose curve; as a rule, active = well fitted cell-killing curve with a large enough effect; inconclusive = small, poorly fitted or top-dose-only effect, or effect the other way; inactive = flat fitted curve, though single readings scatter. Where a SMILES comes first, the peptide text is derived from it. The star is where a group is joined. AFC = O=c1cc(C(F)(F)F)c2ccc(N*)cc2o1
How the values were obtained:
Experiment in all cases: Primary qHTS to identify gynecologic anti-cancer compounds using libraries of approved drugs and bioactive compounds (AID 1345084); note: nearly all actives have a fitted effect of over 55% in size
Es-2 = conditions: Gynecologic cancer cell panel viability, ATPlite luminescence, 48 h; series mostly up to 57.5 µM
In short: (§1)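 Cytotoxicity screen measuring ATP content by luciferase luminescence. Each compound is applied at five concentrations for 48 h at 37 C with 5% CO2.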

HeLa = conditions: Gynecologic cancer cell panel viability, ATPlite luminescence, 48 h; series mostly up to 57.5 µM
In short: as §1

Hek293T = conditions: Gynecologic cancer cell panel viability, ATPlite luminescence, 48 h, control line for the selectivity index; series mostly up to 57.5 µM
In short: as §1

JEG-3 = conditions: Gynecologic cancer cell panel viability, ATPlite luminescence, 48 h; series mostly up to 57.5 µM
In short: as §1

OV90 = conditions: Gynecologic cancer cell panel viability, ATPlite luminescence, 48 h; series mostly up to 57.5 µM
In short: as §1

PA-1 = conditions: Gynecologic cancer cell panel viability, ATPlite luminescence, 48 h; series mostly up to 57.5 µM
In short: as §1

SKOV3 = conditions: Gynecologic cancer cell panel viability, ATPlite luminescence, 48 h; series mostly up to 57.5 µM
In short: as §1

Tov-21-G = conditions: Gynecologic cancer cell panel viability, ATPlite luminescence, 48 h; series mostly up to 57.5 µM
In short: as §1

Tov112D = conditions: Gynecologic cancer cell panel viability, ATPlite luminescence, 48 h; series mostly up to 57.5 µM
In short: as §1
% is set by controls: 0 for no effect and ±100 for the full control effect.

CC1=CC[C@]2(C(=O)O[C@@H]3O[C@H](CO[C@@H]4O[C@H](CO)[C@@H](O[C@@H]5O[C@@H](C)[C@H](O)[C@@H](O)[C@H]5O)[C@H](O)[C@H]4O)[C@@H](O)[C@H](O)[C@H]3O)CC[C@]3(C)C(CCC4[C@@]5(C)C[C@@H](O)[C@H](O)[C@@](C)(CO)C5CC[C@]43C)C2C1C (stereo partly specified)
inactive: activity change, negative = cytotoxicity (Es-2) 6.73% [at 11.6 µM] | activity change, negative = cytotoxicity (HeLa) 3.93% [at 11.6 µM] | activity change, negative = cytotoxicity (Hek293T) -4.38% [at 11.6 µM] | activity change, negative = cytotoxicity (JEG-3) -1.63% [at 11.6 µM] | activity change, negative = cytotoxicity (OV90) 6.64% [at 11.6 µM] | activity change, negative = cytotoxicity (PA-1) 10.1% [at 11.6 µM] | activity change, negative = cytotoxicity (SKOV3) -2.91% [at 11.6 µM] | activity change, negative = cytotoxicity (Tov-21-G) 4.72% [at 11.6 µM] | activity change, negative = cytotoxicity (Tov112D) -1.58% [at 11.6 µM]

C[C@@H]1O[C@@H](O[C@H]2[C@H](OC(=O)C34CCC5(C)C(=CCC6C7(C)CC(O)C(O[C@@H]8O[C@H](C(=O)O)[C@@H](O)[C@H](O)[C@H]8O)C(C)(C(=O)O)C7CCC65C)C3CC(C)(C)CC4O)O[C@H](C)[C@@H](O)[C@@H]2O)[C@H](O)[C@@H](O[C@@H]2OC[C@](O)(CO)[C@H]2O[C@@H]2O[C@H](CO)[C@@H](O)[C@H](O)[C@H]2O)[C@H]1O (stereo partly specified)
inactive: activity change, negative = cytotoxicity (Es-2) -1.29% [at 6.55 µM] | activity change, negative = cytotoxicity (HeLa) -4.39% [at 6.55 µM] | activity change, negative = cytotoxicity (Hek293T) 5.55% [at 6.55 µM] | activity change, negative = cytotoxicity (JEG-3) 16.4% [at 6.55 µM] | activity change, negative = cytotoxicity (OV90) -2.48% [at 6.55 µM] | activity change, negative = cytotoxicity (PA-1) 9.01% [at 6.55 µM] | activity change, negative = cytotoxicity (SKOV3) 13.1% [at 6.55 µM] | activity change, negative = cytotoxicity (Tov-21-G) -3.03% [at 6.55 µM] | activity change, negative = cytotoxicity (Tov112D) 10.3% [at 6.55 µM]

OCC1=CC[C@@H]2C=CO[C@@H](O[C@@H]3O[C@H](CO)[C@@H](O)[C@H](O)[C@H]3O)[C@H]12
inactive: Potency (Es-2) | Potency (HeLa) | Potency (Hek293T) | Potency (JEG-3) | Potency (OV90) | Potency (PA-1) | Potency (SKOV3) | Potency (Tov-21-G) | Potency (Tov112D)

COC(=O)[C@]12C(=O)C(C)=C(O)[C@@]1(C)C(C)=CC1[C@@]34CC[C@@H](OC(C)=O)C(C)(C)C3[C@H](C[C@]12C)OC4=O (stereo partly specified)
inactive: Potency (Es-2) | Potency (HeLa) | Potency (Hek293T) | Potency (JEG-3) | Potency (OV90) | Potency (PA-1) | Potency (SKOV3) | Potency (Tov-21-G) | Potency (Tov112D)

CC1=C2C3OC(=O)C(C)C3(O)CCC2(C)CCC1=O (stereo unspecified)
inactive: Potency (Es-2) | Potency (HeLa) | Potency (Hek293T) | Potency (JEG-3) | Potency (OV90) | Potency (PA-1) | Potency (SKOV3) | Potency (Tov-21-G) | Potency (Tov112D)

CCOc1nc2cccc(C(=O)OCc3oc(=O)oc3C)c2n1Cc1ccc(-c2ccccc2-c2noc(O)n2)cc1
inactive: Potency (Es-2) | Potency (HeLa) | Potency (Hek293T) | Potency (JEG-3) | Potency (OV90) | Potency (PA-1) | Potency (SKOV3) | Potency (Tov-21-G) | Potency (Tov112D)

COc1cccc2c1CCC[C@H]2CN(C)CCc1ccc2ccoc2c1
inactive: Potency (Es-2) | Potency (HeLa) | Potency (Hek293T) | Potency (JEG-3) | Potency (OV90) | Potency (PA-1) | Potency (SKOV3) | Potency (Tov-21-G) | Potency (Tov112D)

CCOC(=O)c1ccnc(CNCC(=O)N(CC)CCN(C)C)c1
inactive: Potency (Es-2) | Potency (HeLa) | Potency (Hek293T) | Potency (JEG-3) | Potency (OV90) | Potency (PA-1) | Potency (SKOV3) | Potency (Tov-21-G) | Potency (Tov112D)

CC(=O)N[C@@H](CC(C)C)C(=O)N[C@@H](CCC(=O)O)C(=O)N[C@@H](CCC(=O)O)C(=O)N[C@@H](CC(=O)O)C(=O)Nc1ccc2c(C(F)(F)F)cc(=O)oc2c1 (Ac-LEED-{AFC})
inactive: Potency (Es-2) | Potency (HeLa) | Potency (Hek293T) | Potency (JEG-3) | Potency (OV90) | Potency (PA-1) | Potency (SKOV3) | Potency (Tov-21-G) | Potency (Tov112D)

C=C1CCC2C(C)(COC3OC(COC(=O)CC(=O)O)C(O)C(O)C3O)CCCC2(C)C1CCC1=CCOC1=O (stereo unspecified)
inactive: Potency (Es-2) | Potency (HeLa) | Potency (Hek293T) | Potency (JEG-3) | Potency (OV90) | Potency (PA-1) | Potency (SKOV3) | Potency (Tov-21-G) | Potency (Tov112D)

CC(=O)O[C@@H]1[C@@H](OC(=O)/C=C/c2ccccc2)[C@H](C)O[C@@H](O[C@H]2[C@@H]3C=CO[C@@H](O[C@@H]4O[C@H](CO)[C@@H](O)[C@H](O)[C@H]4O)[C@@H]3[C@@]3(CO)O[C@@H]23)[C@@H]1OC(C)=O
inactive: Potency (Es-2) | Potency (HeLa) | Potency (Hek293T) | Potency (JEG-3) | Potency (OV90) | Potency (PA-1) | Potency (SKOV3) | Potency (Tov-21-G) | Potency (Tov112D)

CCC(NC(=O)CC(NC(=O)C(CO)NC(=O)C(CC)NC(=O)c1ccc[nH]1)c1ccccc1)C(=O)O (stereo unspecified)
inactive: Potency (Es-2) | Potency (HeLa) | Potency (Hek293T) | Potency (JEG-3) | Potency (OV90) | Potency (PA-1) | Potency (SKOV3) | Potency (Tov-21-G) | Potency (Tov112D)

CC(=O)OC[C@]1(O)[C@H]2[C@H](OC(=O)CC(C)C)OC=C(CO[C@@H]3O[C@H](CO)[C@@H](O)[C@H](O)[C@H]3O)[C@H]2C[C@@H]1O
inactive: Potency (Es-2) | Potency (HeLa) | Potency (Hek293T) | Potency (JEG-3) | Potency (OV90) | Potency (PA-1) | Potency (SKOV3) | Potency (Tov-21-G) | Potency (Tov112D)

C/C=C(\C)C(=O)O[C@H]1[C@H](O)[C@]2(COC(C)=O)[C@H](O)C[C@]3(C)C(=CCC4[C@@]5(C)CC[C@H](O[C@@H]6O[C@H](C(=O)O)[C@@H](O[C@@H]7O[C@H](CO)[C@@H](O)[C@H](O)[C@H]7O)[C@H](O)[C@H]6O[C@@H]6O[C@H](CO)[C@@H](O)[C@H](O)[C@H]6O)[C@](C)(CO)C5CC[C@]43C)[C@@H]2CC1(C)C (stereo partly specified)
inactive: activity change, negative = cytotoxicity (Es-2) 5.46% [at 11.6 µM] | activity change, negative = cytotoxicity (HeLa) 15.8% [at 11.6 µM] | activity change, negative = cytotoxicity (Hek293T) 5.9% [at 11.6 µM] | activity change, negative = cytotoxicity (JEG-3) -4.88% [at 11.6 µM] | activity change, negative = cytotoxicity (OV90) -1.43% [at 11.6 µM] | activity change, negative = cytotoxicity (PA-1) 25.1% [at 11.6 µM] | activity change, negative = cytotoxicity (SKOV3) 20.3% [at 11.6 µM] | activity change, negative = cytotoxicity (Tov-21-G) 0.503% [at 11.6 µM] | activity change, negative = cytotoxicity (Tov112D) 7.17% [at 11.6 µM]

— PubChem BioAssay (NCATS)
